Only a sample is shown.
aSyn 5UTR act: Activators working through SNCA 5'UTR binding (MLPCN) | activity score, % (tested at 7.5 µM), hits read low | 300,000 tested, 7.1% active | alpha-synuclein 5'UTR reporter, activators screen | AID 1814; in the data active = activity score below about -60%
A number is an active result.

For COCCNC(=O)/C(C#N)=C/c1cc(C)n(-c2ccc(C)cc2)c1C the results were aSyn 5UTR act -133.
CC(=O)Nc1cccc(C(=O)/C=C/c2ccc(C)cc2)c1 was read as aSyn 5UTR act -123.3.
Screening Nc1ccccc1C(=O)Nc1cccc2ccccc12 returned aSyn 5UTR act -204.
For Cc1c(Cl)cccc1NC(=S)N=Nc1c(O)n(CN2CCOCC2)c2ccccc12 the results were aSyn 5UTR act inactive.
For CCCCOc1ccc2c(c1)C(=O)c1cc(O)ccc1-2 the results were aSyn 5UTR act -209.
For O=C(COc1cc(F)ccc1[N+](=O)[O-])Nc1cccc(Br)c1 the results were aSyn 5UTR act -71.
Screening COCc1nc2ccccc2n1Cc1ccc(Br)cc1 returned aSyn 5UTR act -80.
Cc1cccc(C(=O)Nc2sc(C)c(-c3ccccc3)c2C#N)c1 was read as aSyn 5UTR act -260.
`COCCN=C1NN=C(c2ccc(C)c([N+](=O)[O-])c2)CS1` gave aSyn 5UTR act -108.
Screening Cc1nc(NC(=S)NC(=O)c2ccccc2)sc1C returned aSyn 5UTR act -161.
For N#Cc1nc(-c2ccc(OCc3ccccc3Cl)cc2)oc1NCCCn1ccnc1 the results were aSyn 5UTR act -65.
`CCOC(=O)/C(C#N)=C/c1cc2ccccc2nc1Cl` gave aSyn 5UTR act -80.
Screening O=C(c1ccc2c3n(nc2c1)-c1ccc(Cl)cc1CO3)N1CCCCC1 returned aSyn 5UTR act -138.
CCN(CC)c1ccc(NC(=S)NC(=O)c2cccs2)cc1 was read as aSyn 5UTR act -156.
`O=c1c2ccccc2nc2ccc(NCc3ccco3)nn12` gave aSyn 5UTR act -144.
For Cc1ccc(NC(=O)CCc2ccc(C)o2)c(Br)c1 the results were aSyn 5UTR act -72.
`COc1ccc(-c2csc(NC(=O)c3cccc(S(=O)(=O)N4CCN(C)CC4)c3)n2)cc1` gave aSyn 5UTR act -71.
Cc1cccc(/C(N)=N/OC(=O)c2cccnc2)c1 was read as aSyn 5UTR act -73.
`c1ccc(Sc2ccccc2CN2CCCC2)cc1` gave aSyn 5UTR act inactive.
COc1ccccc1-c1nnc(SCC(=O)Nc2ccc(Cl)cc2Cl)o1 was read as aSyn 5UTR act -83.
`CCOc1ccc(-c2nnc(-c3cccs3)o2)cc1OCC` gave aSyn 5UTR act -86.
`O=C(/C=C/c1ccccc1)N1CCC(c2ccccc2)C1` (stereo unspecified) gave aSyn 5UTR act -82.
For CCCC[n+]1ccn(C2=C([O-])c3ccccc3C(=O)/C2=N\S(=O)(=O)c2ccc(Cl)cc2)c1 the results were aSyn 5UTR act inactive.
Screening COc1ccc(/C=C/C(=O)c2cc(F)ccc2OC(=O)c2ccccc2)cc1OC returned aSyn 5UTR act inactive.
`COc1cccc(/C=N/N2CCN(c3ccccc3OC)CC2)c1` gave aSyn 5UTR act -93.
O=C(/C=C/c1ccc(OCCCF)cc1)Nc1ccnc(-c2ccncc2)n1 was read as aSyn 5UTR act -209.3.
For Cc1ccc(CCNC(=O)NC(C)(C)C)cc1 the results were aSyn 5UTR act -94.
O=c1[nH]c2ccccc2nc1-c1ccccc1 was read as aSyn 5UTR act -73.
c1ccc(CCNc2ncnc3c2cnn3-c2ccccc2)cc1 was read as aSyn 5UTR act -149.
For COc1ccc(-c2noc(-c3ccoc3C)n2)cc1 the results were aSyn 5UTR act -143.
For CCOc1ccc(C(=O)OCC(=O)c2c(N)n(C)c(=O)n(C)c2=O)cc1OCC the results were aSyn 5UTR act -118.
COc1ccc(C2CC(c3cccs3)=NN2c2nc(-c3ccccc3)cs2)cc1OC (stereo unspecified) was read as aSyn 5UTR act -64.
For O=C(/C=C/c1ccco1)Nc1cccnc1Cl the results were aSyn 5UTR act -130.3.
`C/C(=N/NC(=O)c1ccc(C)s1)c1cccnc1` gave aSyn 5UTR act -70.4.
Screening Clc1ccccc1/C=N/NC1=Nc2cccc3cccc1c23 returned aSyn 5UTR act -229.6.
Screening CCc1ccc(N(C(=O)c2csnn2)C(C(=O)NC(C)(C)CC)c2ccccn2)cc1 (stereo unspecified) returned aSyn 5UTR act -69.
`O=C(CSc1ccc2ccccc2n1)c1ccccc1` gave aSyn 5UTR act -125.
Screening C/C(=N\Nc1nc2ccccc2c(=O)n1O)c1ccco1 returned aSyn 5UTR act -119.
O=C(Nc1cccc(C(F)(F)F)c1)c1cnc2n(c1=O)CCS2 was read as aSyn 5UTR act -108.
Cc1csc(NC(=O)c2cccnc2Cl)n1 was read as aSyn 5UTR act -76.
Screening COc1ccc(-c2ccc(-c3noc(C(C)C)n3)c(OC)n2)cc1 returned aSyn 5UTR act -96.3.
Screening O=C(COc1ccccc1Cl)Nc1cc(Cl)ccc1O returned aSyn 5UTR act -185.
CSc1ccccc1OCc1cc(C(=O)N2CCCC2c2nonc2C)no1 (stereo unspecified) was read as aSyn 5UTR act -144.
O=C(Nc1nnc(C2CC2)s1)c1ccco1 was read as aSyn 5UTR act -74.
`Clc1ccc(SCc2cn3ccccc3n2)cc1` gave aSyn 5UTR act -148.
`CCOC(=O)C1(Cc2ccccc2Cl)CCN(C(=O)CCn2ccnc2C)CC1` gave aSyn 5UTR act -80.6.
`Cn1c(CCNC(=O)c2ccco2)nc2cc(NC(=O)c3ccccc3)ccc21` gave aSyn 5UTR act -91.
For Cc1cc(O)ccc1Nc1nc(-c2cccnc2)cs1 the results were aSyn 5UTR act -281.0.
Screening O=C(N=C1c2ccccc2CN1c1ccc(F)c(Cl)c1)c1cccnc1Cl returned aSyn 5UTR act -106.
Screening CCC(CC)c1nnc(NC(=O)C2COc3ccccc3O2)s1 (stereo unspecified) returned aSyn 5UTR act -72.1.
`CCc1cc2c(=O)c(-c3ccc4c(c3)OCCO4)coc2cc1OS(C)(=O)=O` gave aSyn 5UTR act -116.
Screening CC(=O)c1ccc(-c2ccc(C(=O)N3CCN(c4ccc(F)cc4)CC3)o2)cc1 returned aSyn 5UTR act -73.
Screening O=C(/C=C/c1ccco1)Nc1nc(-c2ccc(F)c(F)c2)cs1 returned aSyn 5UTR act -100.
For CC1Cc2cc(/C=C3/SC(=S)NC3=O)ccc2O1 (stereo unspecified) the results were aSyn 5UTR act -106.
CNc1nc(-c2ccc3c(c2)CCN3C(=O)c2cccc(F)c2)cs1 was read as aSyn 5UTR act -427.2.
CCCOc1ccc(/C=C/C(=O)Nc2ccc([N+](=O)[O-])cc2)cc1 was read as aSyn 5UTR act inactive.
For Cc1ccc(Sc2cnc3ccccc3n2)cc1 the results were aSyn 5UTR act -176.1.
`COc1ccc(Nc2oc(-c3ccccc3)nc2C#N)cc1` gave aSyn 5UTR act -112.
For Cc1ccc2nc(NC(=O)c3cccc(-c4cc5ccccc5oc4=O)c3)sc2c1 the results were aSyn 5UTR act -88.
For O=C(NCc1ccccc1Cl)c1cc2ccccc2oc1=O the results were aSyn 5UTR act -144.
Brc1ccc(/C=C/C=N/Nc2nc3ccccc3s2)cc1 was read as aSyn 5UTR act -73.
`O=c1oc2ccccc2n1CSc1nc2ccccc2s1` gave aSyn 5UTR act -99.2.
`CCOC(=O)c1cn[nH]c1NC(=S)Nc1ccc(Cl)cc1` gave aSyn 5UTR act -66.
CN(C(=O)Nc1ccc(Cl)cc1Cl)C1CCCC1 was read as aSyn 5UTR act -118.1.
COc1cccc(NC(=O)c2ccc3nsnc3c2)c1 was read as aSyn 5UTR act -151.
For Cc1csc(NC(=O)/C=C/c2ccco2)n1 the results were aSyn 5UTR act -168.
Cc1cccc(-c2noc(-c3ccno3)n2)c1 was read as aSyn 5UTR act -121.

Source: PubChem
